# A selection: hits, their analogues and other compounds. The true share with any hit is near 6.6%.
# MCF10A rerep: DNA re-replication induction in MCF 10a cells; MCF 10A DNA re-replication, Hoechst nuclear intensity, 48 h; Potency, µM (titrated, usually from 46.1 µM), usual class: activators; hit rate 2.9% among 350,000; also: nearly all actives have a fitted effect of over 50% in size
# RGS4 inh: inhibitors of human regulator of G protein signaling 4. hit rate 0.039% among 390,000. P49798. AID 504845. Potency, µM (series often up to 114 µM), most hits filed as inhibitors. Transcreener GDP fluorescence polarization, RGS4-accelerated GTP hydrolysis; also: nearly all actives have a fitted effect of over 75% in size
# Target sequence (P49798 whole entry, looked up): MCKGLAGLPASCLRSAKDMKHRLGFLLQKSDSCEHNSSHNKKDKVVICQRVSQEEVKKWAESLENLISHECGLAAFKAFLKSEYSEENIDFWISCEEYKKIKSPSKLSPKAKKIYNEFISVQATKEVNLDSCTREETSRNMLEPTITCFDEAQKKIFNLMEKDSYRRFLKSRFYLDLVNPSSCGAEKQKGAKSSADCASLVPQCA
#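 MLSMR compounds (23 nl, pin-transferred) preincubated 10 min at room temperature with a 500nM (2x) first reagent, then RGS4 at 900nM (2x) plus Transcreener GDP mix added; fluorescence polarization (620/688 nm) read before and after 90 min at 30 °C.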
# TSG101-PTAP inh: blocks PTAP/TSG101 interaction to inhibit HIV-1 budding; Fluorescence polarization, FITC-PTAP peptide / Tsg101 binding; AID 493005; Potency, µM (highest dose often 115 µM), usual class: inhibitors; Q99816; 340,000 tested, under 10 active; active = well fitted inhibition curve with a large enough effect in the main read-out, with a control signal flat, not every such curve was filed as active; inconclusive = small, poorly fitted or top-dose-only effect, or effect the other way, or a change in a side signal; inactive = no such curve, though single readings can be large or run the other way
# Target sequence (Q99816 whole entry, looked up): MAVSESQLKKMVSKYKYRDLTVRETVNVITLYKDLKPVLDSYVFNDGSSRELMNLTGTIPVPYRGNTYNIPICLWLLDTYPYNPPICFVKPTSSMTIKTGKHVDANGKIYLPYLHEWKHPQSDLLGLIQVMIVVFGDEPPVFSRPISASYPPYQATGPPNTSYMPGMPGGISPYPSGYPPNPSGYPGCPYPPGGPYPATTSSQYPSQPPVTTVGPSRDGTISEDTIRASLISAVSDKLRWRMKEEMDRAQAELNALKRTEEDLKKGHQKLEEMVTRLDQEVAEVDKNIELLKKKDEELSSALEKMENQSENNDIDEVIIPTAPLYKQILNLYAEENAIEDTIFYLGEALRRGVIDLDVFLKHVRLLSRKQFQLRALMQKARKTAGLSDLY
#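 Fluorescence anisotropy tracks displacement of a FITC-tagged PTAP peptide (50 nM) from the Tsg101 binding domain (10 uM), following a 20 min room-temperature incubation at pH 7.5.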
# KB-V1 MDR tox: kills drug-selected multidrug resistant KB-V1 cells; hit rate 3.4% among 400,000; KB-V1 MDR cells viability, CellTiter-Glo, 72 h; Potency, µM (series often up to 46.1 µM), hits mostly cytotoxic; AID 1347076; also: nearly all actives have a fitted effect of over 60% in size
#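 Cytotoxicity via CellTiter-Glo luminescence after 72 h compound exposure at 37 degrees C. Cells: drug-selected KB-V1 line, DMEM phenol-red free plus 10% FBS. Compounds tested at multiple concentrations; normalized data fitted to concentration-effect curves.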
# KB-3-1 tox: kills parental KB-3-1 adenocarcinoma cells | KB-3-1 viability, CellTiter-Glo ATP luminescence, 72 h | Potency, µM (top dose mostly 46.1 µM), hits mostly cytotoxic | hit rate 1.4% among 400,000; also: nearly all actives have a fitted effect of over 60% in size
#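 KB-3-1 parental drug-naive adenocarcinoma cells in DMEM/10% FBS, incubated 72 h at 37 C with pin-transferred compounds across a concentration series. Viability by CellTiter-Glo luminescence; concentration-response curves fitted after normalization.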
# SW480 rereplic: induces DNA re-replication in SW480 colon adenocarcinoma cells. hit rate 1.8% among 340,000. SW480 DNA re-replication, Hoechst DNA content imaging, 48 h. AID 624297. Potency, µM (titrated, usually from 46.1 µM), hits mostly activators; also: nearly all actives have a fitted effect of over 55% in size
#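 Hoechst fluorescence of nuclei (405 nm excitation, 500-530 nm emission) measured by plate-scanning imager after 48 hr compound exposure at 37 C; re-replication scored as increased number of nuclei with elevated intensity.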
# Hits are given with their value; – = inactive; ? = inconclusive; · = not tested or not shown; ! = a repeat was not active; [ ] = dose if it differs, or a comment. Unless noted, calls follow the shape of the dose curve; as a rule, active = well fitted curve in the direction sought with a large enough effect; inconclusive = small, poorly fitted or top-dose-only effect, or another doubt; inactive = no such curve, though single readings can be large; an effect the other way counts as inactive or inconclusive.
SMILES,MCF10A rerep,RGS4 inh,TSG101-PTAP inh,KB-V1 MDR tox,KB-3-1 tox,SW480 rereplic
O=C(c1ccccc1)c1cc(Cl)ccc1N1C(=O)C=CC1=O,?,?,–,–,–,18µM
CCN1CCN(CCCNC(=O)c2cc3c(=O)n(C)c4ccccc4c3s2)CC1,·,–,·,–,–,·
CN1/C(=C\C(=O)CSc2nnc(NCc3ccccc3)s2)C(C)(C)c2ccccc21,18µM,–,–,?,–,–
O=C(CSc1nc2ccc(Cl)cc2[nH]1)NCCc1ccccc1,?,–,–,16µM,–,–
CCN(CC)C(=O)CSc1nc2c(sc(=S)n2Cc2ccco2)c(=O)n1-c1ccccc1,–,–,–,8.2µM,–,–
COCCCn1c(C(=O)NCCN2CCOCC2)cc2c(=O)n3cccc(C)c3nc21,?,–,–,?,?,?
Cc1ccc(S(=O)(=O)CCC(=O)c2cccc([N+](=O)[O-])c2)cc1,3.7µM,?,–,–,–,–
COc1ccc(Cl)cc1NC(=O)CN(C)CC(=O)Nc1ccccc1-c1ccccc1,?,–,–,9.2µM,–,–
Cc1nn(-c2ccccc2)c(N)c1Sc1cccc([N+](=O)[O-])c1,–,?,–,?,–,–
Cc1ccc(-c2nnc(-c3cccc(NC(=O)c4cccs4)c3)o2)cc1,–,–,–,12µM,–,–
CC(=O)Nc1cccc(NC(=O)c2ccc(C(=O)Nc3cccc(NC(C)=O)c3)nc2)c1,–,–,–,–,–,–
Cc1c(CNCCCc2ccccc2)c(C(=O)O)c(C)n1Cc1cccc(Cl)c1,·,–,·,?,–,·
CCOC(=O)Nc1sc2c(c1C(=O)OCC)CCC2,–,–,–,–,–,–
C=CCn1c(SCC(=O)c2cccs2)nnc1-c1cccc(OC)c1,–,–,–,–,–,–
Cc1cc(N2CCCCC2)nc2ccc(NC(=O)/C=C/c3ccccc3OC(C)C)cc12,·,–,·,·,·,·
C[C@@H]1C[C@H](Nc2ccccc2)c2ccccc2N1C(=O)c1cccnc1,13µM,–,–,?,?,?
CCCC(C)Sc1nc2c([nH]1)c(=S)n(C)c(=O)n2C (configuration not stated),–,–,–,8.2µM,?,?
Oc1ccccc1CNc1cccc2cccnc12,–,–,–,–,–,–
CCc1nnc(NS(=O)(=O)c2ccc(NC(=O)CCC(=O)OC)cc2)s1,0.58µM,–,–,–,–,–
Cc1ccccc1S(=O)(=O)Cc1ccc(C(=O)N2CC(C)CC(C)C2)o1 (configuration not stated),–,–,–,–,–,–
COc1ccc(CN2CC[C@H]3C=CC[C@@H](C(=O)Nc4nccs4)[C@H]3C2=O)cc1OC,·,·,·,–,–,·
CC(=O)c1c(C)[nH]c(C(=O)Nc2cccc(S(=O)(=O)N3CCCC3)c2)c1C,?,–,–,–,?,–
Cc1cccc(C)c1Nc1nnc(SCc2nc3ccccc3c(=O)[nH]2)s1,?,–,–,–,–,?
COc1ccccc1C(=O)Nc1ccc2c(c1)CCCN2C(=O)c1ccccc1,–,–[11.4 µM],–,?,18µM,–
O=c1c2cc(NC(=S)NC3CCCC3)ccc2nc2n1CCCCC2,–,–,–,21µM,–,–
SMILES,MCF10A rerep,RGS4 inh,TSG101-PTAP inh,KB-V1 MDR tox,KB-3-1 tox,SW480 rereplic
COc1ccc(-c2cc(-c3ccccc3)nc(Cl)n2)cc1OC,23.1µM,–,–,–,–,?
O=C(Cn1cc(SCc2ccc(C(F)(F)F)cc2)c2ccccc21)N1CCCC1,·,–,·,·,·,·
Cc1ccc(S(=O)(=O)Cc2ccc(C(=O)N3CCN(c4cccc(Cl)c4)CC3)o2)cc1,·,–,·,5.8µM,?,·
COC(=O)C1=C(C)NC(C)=C(C(=O)OC(C)(C)CN(C)CCC(c2ccccc2)c2ccccc2)C1c1cccc([N+](=O)[O-])c1 (configuration not stated),–,–,·,·,·,12µM
COc1cc(C(=O)NS(=O)(=O)c2ccccc2C)ccc1Cc1cn(C)c2ccc(NC(=O)OC3CCCC3)cc12,21µM,·,·,·,·,–
COc1ccc(CNC(=O)COc2ccc(OC)cc2)cc1,–,–,–,–,–,–
C(=C\c1ccccc1)/CSc1nnc(-c2ccccn2)n1Cc1ccco1,7.94µM,–,–,?,5.8µM,20.6µM
COc1ccc(N2CC(C(=O)N3CCCC(C)C3)CC2=O)cc1 (configuration not stated),–,–,–,–,–,18.4µM
O=C(Nc1ccccc1)C1CCN(c2ncc(-c3ccc4c(c3)OCCCO4)s2)CC1,·,·,·,–,–,·
O=C(c1ccccc1)c1ccccc1C(=O)c1ccccc1,–,–,–,–,–,?
Nc1nc(CSC(=S)N2CCOCC2)nc(Nc2ccc(F)cc2)n1,–,–,–,16µM,–,–
O=[N+]([O-])c1cnc(Sc2ccncn2)s1,–,?,–,?,18µM,?
Cc1ccc(N(C(=O)Cn2nnc(-c3ccc(C)o3)n2)C(C(=O)NC2CCCC2)c2ccncc2)cc1 (configuration not stated),–,–,–,–,–,–
Cc1cc(NC(=O)CN2CCOCC2)n(-c2ccccc2)n1,–,–,–,–,–,–
CCN(CC)S(=O)(=O)c1ccc(O)c(NC(=O)c2cc(-c3cc(OC)c(OC)c(OC)c3)nc3ccccc23)c1,18µM,?,–,–,–,?
CCSc1nnc(NC(=O)c2csc3c2CCCC3)s1,?,–,–,–,–,15µM
CCOc1cc(Cl)c(NC(=O)CC)cc1OCC,–,–,–,–,–,18.4µM
Cc1ccccc1-n1c(-c2ccc(Cl)cc2)cnc1SCC(=O)NC1CCS(=O)(=O)C1 (configuration not stated),–,–,–,18µM,–,–
O=c1[nH]cnc2sc(-c3ccccc3)cc12,–,–,–,–,–,–
CCN(CC)c1ccc(/C=N/Nc2nc(C)cc(=O)[nH]2)c(O)c1,8.2µM,–,–,?,1.2µM,?
COc1cc(C2C3=C(COC3=O)Oc3cc4c(cc32)OCO4)ccc1O (configuration not stated),?,–,–,4.6µM,3.7µM,1.8µM
CC(=O)c1c(C)[nH]c(C(=O)OCC(=O)Nc2cccnc2Cl)c1C,–,–,–,?,?,–
O=C(Oc1c(-c2ccccc2)c(=O)n2c3c(cccc13)CC2)c1ccc(F)cc1,26µM,–,–,–,–,–
